Screening results: PubChem BioAssay, National Center for Advancing Translational Sciences (NCATS)
The list is not random: actives were taken first. Their share in the collection is about 19%.
DT40 TDP1 no CPT: qHTS for Inhibitors of human tyrosyl-DNA phosphodiesterase 1 (TDP1): qHTS in cells in absence of CPT. actives 15% (n = 420,000). DT40 Tdp1-/- hTDP1 cells, no CPT, ATP luminescence, 48 h. Potency, µM (titrated, usually from 46.2 µM), without a hit: top-dose activity change, negative = growth inhibition, usual class: inhibitors. AID 686978, 2013; note: potency is the fitted concentration of half-maximal effect; % is set by controls: 0 for no effect and ±100 for the full control effect; nearly all actives have a fitted effect of over 55% in size
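Cells were dispensed at 400 per well, compounds added by pin tool, plates incubated ≥48 hr at 37 °C, then CellTiter-Glo added for 30 min at room temperature before luminescence reading. Line: DT40 Tdp1-/- complemented with hTDP1; camptothecin omitted.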
TGFb inhibitor: TGF-b pathway inhibition. Potency, µM (highest dose often 46.1 µM), for the others: top-dose activity, negative = inhibition, usual class: inhibitors. HepG2 CAGA-GFP TGF-b/SMAD3 reporter, GFP fluorescence, 18 h; TGF-beta stimulated, 500 pg/mL final. actives 1.2% (n = 410,000); note: potency is the fitted concentration of half-maximal effect; % is set by controls: 0 for no effect and ±100 for the full control effect; nearly all actives have a fitted effect of over 65% in size
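HEPG2 CAGA-GFP, 1000 cells/well; 2 h settle, 37 C; cpd via pin tool; TGF-b 500 pg/mL final; 18 h, 37 C; GFP imaging ex488/em500-530; %Activity normalised to -TGF-b and +DMSO controls; CRC fit, curve class.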
IL-1B inflam inh: inhibitors of inflammasome signaling (IL-1 beta secretion) | THP-1 LPS/ATP IL-1B secretion, AlphaLISA, 16 h; active compounds read low | actives 4.7% (n = 360,000) | activity change, % at 57.5 µM; in the data active = activity change below about -50%; inconclusive = mostly about -30% to -49%; note: % is set by controls: 0 for no effect and ±100 for the full control effect
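Secreted IL-1B measured by AlphaLISA bead assay after 16 h compound exposure of THP-1 cells; compounds (final up to 57.5 uM) added 1 h before LPS (250 ng/mL) and ATP (1.25 mM) stimulation; lower signal means less secretion.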
DT40 TDP1 CPT: growth inhibition of DT40 Tdp1-/-;hTDP1 cells with camptothecin (screen for TDP1 inhibitors). chicken DT40 Tdp1-/-;hTDP1 cells + 20 nM CPT, ATP luminescence, 48 h. Potency, µM (doses to about 46.2 µM), without a hit: at the highest dose activity change, negative = growth inhibition, most hits filed as inhibitors. actives 12% (n = 420,000); note: potency is the fitted concentration of half-maximal effect; % is set by controls: 0 for no effect and ±100 for the full control effect; nearly all actives have a fitted effect of over 55% in size
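Cell growth measured by CellTiter-Glo luminescence after a minimum 48 h, 37 C compound exposure with 20 nM CPT in Tdp1-knockout DT40 cells stably expressing hTDP1, seeded 400/well; qHTS titration format.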
TDP1 inh: TDP1 (human) enzyme inhibition. Q9NUW8. recombinant TDP1, AlphaScreen DNA substrate cleavage. Potency, µM (doses to about 130 µM), without a hit: top-dose activity change, negative = inhibition, most hits filed as inhibitors. actives 0.28% (n = 350,000). AID 485290; note: potency is the fitted concentration of half-maximal effect; % is set by controls: 0 for no effect and ±100 for the full control effect; nearly all actives have a fitted effect of over 40% in size
Target sequence (Q9NUW8 whole entry, looked up): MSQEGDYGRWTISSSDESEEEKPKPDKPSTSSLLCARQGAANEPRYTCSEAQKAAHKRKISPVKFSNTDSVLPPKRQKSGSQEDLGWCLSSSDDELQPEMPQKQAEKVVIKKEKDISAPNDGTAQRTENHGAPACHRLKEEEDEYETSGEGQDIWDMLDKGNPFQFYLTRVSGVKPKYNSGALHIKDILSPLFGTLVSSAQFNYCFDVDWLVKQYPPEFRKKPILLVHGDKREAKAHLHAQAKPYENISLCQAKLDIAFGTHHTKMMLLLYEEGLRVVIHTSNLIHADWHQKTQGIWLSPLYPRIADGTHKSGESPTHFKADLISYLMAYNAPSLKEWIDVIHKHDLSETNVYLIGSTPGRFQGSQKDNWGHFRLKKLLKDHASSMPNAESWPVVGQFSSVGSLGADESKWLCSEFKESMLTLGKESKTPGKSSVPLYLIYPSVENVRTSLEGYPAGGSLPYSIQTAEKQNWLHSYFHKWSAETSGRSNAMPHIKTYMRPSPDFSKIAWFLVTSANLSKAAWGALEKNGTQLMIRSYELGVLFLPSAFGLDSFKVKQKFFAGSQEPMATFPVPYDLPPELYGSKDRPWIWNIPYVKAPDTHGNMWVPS
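Here, a 5' biotin and 3' phosphotyrosine-FITC DNA oligonucleotide reports Tdp1 activity: intact substrate bridges AlphaScreen beads, while cleavage leaves a 3' phosphate and drops signal. All incubations at room temperature.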
HepG2 tox: kills HepG2 cells in TGF-b inhibitor counter-screen; Potency, µM (series often up to 46.1 µM), for the others: at the highest dose activity change, negative = cytotoxicity, actives largely listed as cytotoxic; actives 0.76% (n = 410,000); HepG2 CAGA-GFP viability, ATP luminescence, 18 h; note: potency is the fitted concentration of half-maximal effect
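HepG2 CAGA-GFP cells (1000/well, DMEM with 1% FBS) received compound, then TGF-beta at 500 pg/mL final, and were incubated 18 hours at 37 degrees C. Viability was read by CellTiter-Glo luminescence. Media-only wells were set as complete cell-killing and DMSO as no toxicity.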
The depositor's hits bear a star; ? = inconclusive; . = no result given; [ ] = remark or other dose. Unless noted, calls come from the whole dose curve; as a rule, active = well fitted curve in the direction sought with a large enough effect; inconclusive = small, poorly fitted or top-dose-only effect, or another doubt; inactive = no such curve, though single readings can be large; an effect the other way counts as inactive or inconclusive.

SMILES | DT40 TDP1 no CPT | TGFb inhibitor | IL-1B inflam inh | DT40 TDP1 CPT | TDP1 inh | HepG2 tox
Cc1ccc(-n2c(C)cc(C(=O)CN3CCOCC3)c2C)cc1C | ? | 12% | -4 | 21µM* | -5% | -36%
CCC(C)(C)C1CCC2(CC1)NC(=O)N(CC(=O)N(C)Cc1ccc(OC(F)F)cc1)C2=O (stereo not drawn) | 7.3µM* | -21% | -4 | -97% | 0% | -34%
CCOC(=O)c1[nH]c(C)c(CCC(=O)Nc2cc(Cl)c(OC)cc2OC)c1C | ? | -19% | . | ? | 8% | -15%
Cc1ccc2cc(CCNC(=O)c3ccc4c(c3)OCO4)c(=O)[nH]c2c1C | 15µM* | -3% | 0 | 21µM* | 1% | -5%
O=C(CNC(c1ccccc1)c1ccccc1)Nc1ccccc1F | ? | -3% | -3 | ? | . | -13%
CCOc1ccc(NC(=O)CN(C)C(=O)c2cc(S(=O)(=O)N3CCCCC3)ccc2Cl)cc1OCC | ? | -25% | -19 | -20% | 3% | 2%
COc1cc(C(C)=O)ccc1OCC(=O)Nc1ccc(Cl)c(S(=O)(=O)N2CCOCC2)c1 | 18µM* | -20% | 0 | 23µM* | 3% | -17%
COC(=O)CNC(=O)CSc1nc2sc(-c3ccccc3)cc2c(=O)n1-c1ccccc1 | -27% | -7% | -66* | ? | . | -75%
COC(C[C@H]1O[C@H]1C(=O)[C@@H](C)OCc1ccccc1)OC | ? | -5% | -13 | 10µM* | . | -7%
COc1cccc(CN(C)C(=O)/C=C/c2ccc(S(=O)(=O)N3CCCCCC3)cc2)c1 | ? | ? | -58* | ? | 3% | -6%
COc1ccc(/C=N/n2c(-c3cc(C)[nH]n3)n[nH]c2=S)cc1 | -1% | 3% | 13 | 12% | 4% | -6%
CCOC(=O)C(C)N1N=C(/C=C/c2ccc(OC)cc2)CCC1=O (stereo not drawn) | 13µM* | 11% | 4 | ? | 0% | 16%
CC(C)(C=O)Cc1cc(C(C)(C)C)c(O)c(C(C)(C)C)c1 | ? | -6% | 16 | ? | -4%[56.1 µM] | -19%
COc1ccc(N2CCN(C(=O)c3ccc(NS(=O)(=O)c4cccs4)cc3)CC2)cc1 | 13µM* | 10% | 4 | ? | 7% | 11%
CCNC(=O)NC(=O)CSc1nnc(-c2c[nH]c3ccccc23)o1 | ? | -7% | 8 | ? | 4%[0.0935 µM] | -24%
COc1ccc(-c2c[n+]3c4n2CCCCC4=C(c2ccccc2)C3)cc1 | 5.2µM* | ? | ? | 3.3µM* | 2% | -33%
Cc1ccc2c(c1)sc[n+]2Cc1ccccc1 | 13µM* | -11% | 13 | 13µM* | 5% | -37%
CCOc1ccc(/C=C/c2nc(C#N)c(N(C)C)o2)cc1 | 15µM* | ? | . | 16µM* | 0% | -33%
O=C(NCC(O)c1ccc([N+](=O)[O-])cc1)C(c1ccccc1)c1ccccc1 (stereo not drawn) | ? | -8% | -2 | ? | 7% | 1%
CCN1CCN(c2ccc(S(=O)(=O)N3CCCCC3)cc2NC(=O)Cc2ccccc2)CC1 | -13% | -23% | -12 | -21% | -5%[0.505 µM] | -54%
Cc1ccc2c(c1)C(=C(C#N)C#N)C(=O)N2CCN1CCOCC1 | ? | -11% | 13 | 16µM* | . | -18%
Cc1cc(NC(=O)c2cc([N+](=O)[O-])ccc2Cl)no1 | 16µM* | -23% | ? | ? | . | -26%
COc1ccc(-c2[nH]ncc2CNC(C)c2ccccc2Cl)cc1F (stereo not drawn) | 23µM* | ? | -26 | 16µM* | -4% | -72%
CCCOc1cccc(C(=O)NC(=S)Nc2ccc(N3CCN(C)CC3)cc2)c1 | ? | -15% | -1 | ? | 11% | -13%
CN(Cc1ccccc1)S(=O)(=O)c1ccc(Cl)c(C(=O)N2CCC2)c1 | ? | -14% | 0 | ? | 2% | -12%
SMILES | DT40 TDP1 no CPT | TGFb inhibitor | IL-1B inflam inh | DT40 TDP1 CPT | TDP1 inh | HepG2 tox
COc1cc(/C=C2\C(=N)N3N=C(C)SC3=NC2=O)cc(Cl)c1OCCOc1ccc(NC(C)=O)cc1 | 19% | 0% | 12 | -3% | . | 7%
COC(=O)N/N=C/c1cn(Cc2ccccc2Cl)c2ccccc12 | 21µM* | 0% | -27 | 18µM* | 8% | -20%
Cc1onc(-c2c(Cl)cccc2Cl)c1C(=O)NCCc1ccncc1 | -14% | 13% | 7 | 1% | 0% | 1%
C[N+]1(CC(=O)c2ccc(O)c(O)c2)CCOCC1 | -17% | 3% | . | ? | . | -11%
COc1ccc(Cn2ccnc2SCC(=O)Nc2ccc(C)cc2C)cc1 | -21% | ? | . | -15% | 5% | -6%
COc1cc(OC)c(-c2nc(-c3ccncc3)no2)cc1OC | 16µM* | ? | . | ? | . | -32%
CCOc1ccccc1-n1nnc(-c2nc(-c3ccccc3)no2)c1N | -24% | 0% | . | 1% | -8% | -19%
CS(=O)c1ccccc1-c1nc(-c2cc(C(F)(F)F)cc(C(F)(F)F)c2)no1 (stereo not drawn) | 13µM* | 6% | 6 | 10µM* | 2% | -19%
CCCCN(CC)c1nc(C)nc2c1c(C)c(C)n2-c1c(C)cc(C)cc1C | . | . | . | . | 16% | .
Cc1ccc(-c2noc(CCC(=O)Nc3cccc(C#N)c3)n2)cc1 | 18µM* | -14% | -5 | ? | 4% | -11%
CN1C(=O)/C(=C/c2ccccc2F)Sc2ccc(C(=O)NCC3CCCO3)cc21 (stereo not drawn) | ? | -19% | ? | 23µM* | 5% | -26%
CCOc1ccc(CNC(=O)Cn2ccc3cc(S(=O)(=O)N4CCCC4)ccc32)cc1 | -14% | 7% | 12 | -29% | 0% | -79%
CN(C)c1nc(OCCNC(=O)COc2ccc(Cl)cc2Cl)nc(N2CCOCC2)n1 | 13µM* | -7% | 19 | 15µM* | 4% | -30%
c1ccc(Cn2nnnc2C(c2cccnc2)N2CCN(C3CCCCC3)CC2)cc1 (stereo not drawn) | -25% | -23% | 0 | -8% | 8% | 4%
Fc1ccc(-c2cc3nc(-c4ccccc4)cc(N4CCOCC4)n3n2)cc1 | 23µM* | 0% | -3 | 13µM* | 2% | -6%
